Our source for the inhibition values is PubChem BioAssay AID743269 (The Scripps Research Institute Molecular Screening Center, 2014).

Screen size: about 370,000 compounds; about 2,400 (0.65%) were called active. The entries come from a sample that favours actives as a whole. Unmarked numbers belong to inactive results.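 The calls were made as follows: active = inhibition above the screen-wide mean plus 3 SD (cut at about 13% in these data); inactive = the rest.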

The subject of the assay is HIV-1 integrase (with human LEDGF/p75). Put plainly: blockers of LEDGF/p75-dependent integrase strand transfer – biochemical, TR-FRET, high throughput, primary screen (AID 743269).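 Also: signal is the Cy5 over europium emission ratio at 671 and 618 nm; 0% = plate median of compound wells.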 The conditions noted are these: TR-FRET IN-LEDGF/p75 DNA integration, Eu/Cy5; at 3.7 µM; hits give high values. (Time-resolved FRET reads energy transfer from a long-lived donor to a nearby acceptor.)
For `CCOC(=O)c1csc(NC(=O)C2CCCN(S(=O)(=O)c3ccc(Cl)s3)C2)n1` (stereo unspecified), the inhibition was 3.42%.
With `Cc1ccc(-n2c(SCC(=O)Nc3ccc(S(=O)(=O)Nc4nccs4)cc3)nnc2-c2ccncc2)cc1`, the inhibition is -1.61%.
`O=C(CSc1nnc(-c2ccccn2)n1-c1ccc(Cl)cc1)Nc1ccccc1-c1ccccc1`: the inhibition is -2.85%.
As to `CN(C(=O)COC(=O)c1cc(=O)[nH]c2ccccc12)C1CCCCC1`, the inhibition was -9.3%.
For the compound `COc1ccc(CSc2nnc(-c3cccc(C)c3)n2C)cc1`, the inhibition is 1.05%.
To `Cc1ccc(C(=O)N2CCCc3ccccc32)c(Cl)c1` belongs 38% (active).
Turning to `Cc1ccc(S(=O)(=O)/N=C2\C=C(NS(=O)(=O)c3ccc(C)cc3)C(=O)c3ccccc32)cc1`, the inhibition is 14.9% (active).
Take `COc1ccc(C(=O)OCCN(C)C2CN(Cc3cn(Cc4cccc(C)c4)nn3)S(=O)(=O)C2)cc1OC` (stereo unspecified): the inhibition is 4.74%.
As for `COc1ccc(-n2nc(C(=O)NCC(=O)N3CCCCCC3)c3ccccc3c2=O)cc1Cl`, the inhibition was -4.29%.
Then `CCOC(=O)C1CCN(C(=O)C(C)(C)NC(=O)Nc2ccccc2Cl)CC1`, with -0.46%; and `CCCCNC(=O)OC1CC2CC1[C@H]1CCCCN1C2=O` (stereo partly specified), with 25.4% (active).
Then `O=C(Nc1ccccc1C(=O)N1CCCCC1)c1ccco1`, with 6.1%; and `COc1ccc(C(=O)/C=C/c2ccc(-c3ccccc3)cc2)cc1CSCC(=O)O`, with 13.5% (active); and `CCOC(=O)c1ccc(NC(=O)c2c(N)n(C)c(=O)[nH]c2=O)cc1`, with -0.3%.
To `Cc1c(C)c2c(OCC(=O)N[C@@H](C(=O)O)c3ccccc3)cc3c(c2oc1=O)CCC(C)(C)O3` belongs -4.85%; to `Cc1cc(C)cc(NC(=O)N2CCC(N(C)CCC(C)C)CC2)c1`, 3.5%.
As for `O=C(Nc1cccc2c1CCCC2)C1CCN(C(=O)NC2CCCCC2)CC1`, the inhibition is -1.21%.
For the compound `Cc1ccc(/C=C/C(=O)Nc2ccc([N+](=O)[O-])c(NC(=O)/C=C/c3ccc(C)o3)c2)o1`, the inhibition is 24.3% (active).
Then `Cc1ccc(-n2c(SCC(=O)Nc3cccc4ccccc34)nnc2-c2ccco2)cc1`, with 1.78%.
Then `COc1cccc(C2CC(c3cccs3)=NN2C(=O)CSC2=NCCS2)c1OC` (stereo unspecified), with -1.38%; and `COCCNC(=S)c1ccc(OC)cc1`, with -1.56%.
For the compound `Cc1ccc(S(=O)(=O)N[C@H](CO)C(C)C)cc1`, the inhibition is 4.45%.
For `Cc1ccccc1CN1CCCCC(NC(=O)c2cccc(C#N)c2)C1=O` (stereo unspecified), the inhibition is -3.73%.
Then `COC(=O)C1=C(C)N(C)C(=O)NC1c1ccc([N+](=O)[O-])o1` (stereo unspecified), with 46.5% (active).
Then `COc1ccc(-n2c(SCC(=O)Nc3ccc4c(c3)OCCO4)nnc2-c2ccc(Cl)cc2)cc1`, with 3.45%; and `O=C(Nc1nnc(-c2ccco2)o1)c1ccc(S(=O)(=O)N2CCOCC2)cc1`, with 27% (active).
As for `COC(=O)C1CN(Cc2ccc(F)cc2)CCS(=O)(=O)N1Cc1ccc(Cl)cc1` (stereo unspecified), the inhibition is -0.83%.
`COc1ccc(C2NC(=O)N(C)C(C)=C2[N+](=O)[O-])cc1` (stereo unspecified): the inhibition is -0.24%.
Regarding `C=CCn1c(=S)[nH]c2scc(-c3ccco3)c2c1=O`, the inhibition is 42.3% (active).
For `COC(=O)C1CN(CCc2ccccc2)CCS(=O)(=O)N1Cc1cccc(Cl)c1` (stereo unspecified), the inhibition was 0.85%.
For `C[C@@H](NC(=O)c1ccccc1OCC(=O)Nc1ccc(I)cc1)C(=O)N(C)Cc1ccccc1`, the inhibition was -0.62%.
Consider `COc1cc(-c2nnc(NC(=O)C3=COCCO3)o2)cc(OC)c1OC`, for which the inhibition is 5.65%.
Regarding `Nc1[nH]c(/C=C2/CCCCC2n2[nH]c(=O)n(-c3ccccc3)c2=O)c(Cc2ccccc2)[n+]1Cc1ccccc1` (stereo unspecified), the inhibition is 3.55%.
To `CC1C(=O)N(Cc2cn(CC3CCCCC3)nn2)CCS(=O)(=O)N1Cc1ccc(-c2cccc(N(C)C)c2)cc1` (stereo unspecified) belongs 5.48%; to `O=C(NCc1cccs1)C1CCCN(S(=O)(=O)c2ccc([N+](=O)[O-])cc2)C1` (stereo unspecified), 4.07%; to `CCOC(=O)C(=O)N(Cc1ccccc1)c1ccccc1C(=O)Nc1cc(OC)ccc1OC`, 0.37%.
Take `CCOC(=O)[C@]12CCCCC/C=C\1N(Cc1ccc(OC)cc1)C(=O)[C@H]2CC(=O)NCCCN1CCCC1=O`: the inhibition is -3.19%.
Then `CCOC(=O)[C@]12CCCC3=C1N(CCC3)C(=O)[C@@H](CC(=O)NCC13CC4CC(CC(C4)C1)C3)C2`, with 0.85%; and `Cc1ccc(NC(=O)Cc2cccc(F)c2)c(S(=O)(=O)N2CCOCC2)c1`, with 1.83%.
Turning to `O=C(CC(Cc1ccccc1)C(=O)O)NCCc1ccc2c(c1)OCO2` (stereo unspecified), the inhibition is -1.84%.
As for `CN(C)c1ccc(C(CC(=O)O)C(=O)O)cc1` (stereo unspecified), the inhibition was 18.1% (active).
With `Nc1ccc2nc3c(=O)[nH]c(=S)[nH]c3nc2c1`, the inhibition is 39.9% (active).
As for `COc1cccc(CNC(=O)CNS(=O)(=O)c2ccc3nc(C)sc3c2)c1OC`, the inhibition was 2.85%.
As for `CC(=O)OCCN1CCCC12CCC(c1ccccc1)CC2` (stereo unspecified), the inhibition was -3.46%.
As for `O=C(Nc1nnc(-c2ccccc2F)s1)c1ccccc1F`, the inhibition was 5.09%.
As for `NS(=O)(=O)c1cccc(NC(=O)COC(=O)/C=C/c2ccco2)c1`, the inhibition is -1.8%.
`C=CCN(C(=O)[C@@H](CCCC)[C@@H](O)c1ccc(Cl)cc1)c1ccccc1`: the inhibition is 2.74%.
In the case of `CCC(NC(=O)C1C2C=CC3(CN(Cc4ccccc4)C(=O)C13)O2)c1ccccc1` (stereo unspecified), the inhibition was -1.5%.
As to `CC1CN(/C=C/C(=O)C(F)(F)F)CC(C)O1` (stereo unspecified), the inhibition is 1.92%.
Turning to `CC(=O)Nc1ccc(C(=O)OCC(=O)Nc2ccc([N+](=O)[O-])cc2C(F)(F)F)cc1`, the inhibition was 1.78%.
Regarding `O=C(COC(=O)Cc1ccc(Br)cc1)Nc1ccc(N2CCOCC2)cc1`, the inhibition was -6.57%.
`C=CCN1C(=O)[C@@H](CC(=O)NCCCCc2ccccc2)[C@]2(C(=O)OCC)CCCCC/C=C/12`: the inhibition is -2.38%.
On to `COc1ccc(-c2c(C(C)=O)c(C)nc3sc4c(=O)n(-c5ccc(C)cc5)nnc4c23)cc1`, for which the inhibition is -0.97%.
Consider `CCCC(C(=O)OCCN(CC)CC)(c1ccccc1)c1ccccc1`, for which the inhibition was -3.9%.
Take `Oc1cccc(/C=N/Nc2ccc(Cl)nn2)c1O`: the inhibition is 18.5% (active).
Then `O=C(c1ccncc1)N1CC[C@H]2[C@H](CCCN2Cc2ccc(F)cc2)C1`, with 1.57%; and `Cc1cc(Oc2ccc(Cl)cc2)nc(SCC(=O)c2ccccc2)n1`, with 35.9% (active); and `O=C(CN1CCN(S(=O)(=O)c2cc(Cl)ccc2Cl)CC1)c1ccc(O)c(O)c1`, with 50.6% (active).
Take `CCCNC(=O)C1(C)CCN1C(=O)Cc1ccc(-c2ccccc2)cc1` (stereo unspecified): the inhibition was 0.51%.
With `O=C(NC1CCCCN(Cc2cccc(C(F)(F)F)c2)C1=O)c1ccccc1I` (stereo unspecified), the inhibition was -1.97%.
On to `O=C(OCCOc1ccccc1Cl)c1cc(S(=O)(=O)N2CCCCC2)ccc1N1CCOCC1`, for which the inhibition is 4.88%.
As to `COc1ccc(NC(=O)C(NC(C)=O)C(=O)NCc2ccccc2Cl)cc1` (stereo unspecified), the inhibition is 41.8% (active).
Consider `Cc1c(CC(=O)N2CCN(C(=O)C3COc4ccccc4O3)CC2)c(=O)oc2c(O)c(O)ccc12` (stereo unspecified), for which the inhibition was 67.8% (active).
For the compound `O=C(Nc1nc2ccc(Cl)cc2s1)c1cc(-c2ccc(Cl)cc2)nc2ccccc12`, the inhibition was 6.18%.
`COc1ccc(Cn2cc(CN3CCS(=O)(=O)N(Cc4ccc(-c5cccc(Cl)c5)cc4)C(C)C3=O)nn2)cc1` (stereo unspecified): the inhibition was 79.8% (active).
With `CCOC(=O)c1ccc(NC(=O)c2c(NCc3ccccc3)[nH]c(=O)[nH]c2=O)cc1`, the inhibition is 2.44%.
Regarding `COc1ccc(NC(=O)N2CCCC2C(=O)NCc2ccccc2Cl)cc1` (stereo unspecified), the inhibition was -4.21%.
Then `CSc1ccc(C=Nn2c(-c3ccc(F)cc3)n[nH]c2=S)cc1`, with 1.18%; and `Cc1nc(CNc2ncnc3ccc(-c4ccc5c(c4)OCO5)cc23)cs1`, with -1.03%.
Turning to `CCOC(=O)[C@]12CCCC=C1N(CCCOC)C(=O)[C@@H]2CC(=O)N1CCOCC1`, the inhibition was 4.81%.
On to `Fc1ccc2nc(COCc3nc4ccc(F)cc4[nH]3)[nH]c2c1`, for which the inhibition was 0.7%.
Turning to `CC(=NCc1ccc2c(c1)OCO2)C1=C(O)c2ccccc2C1=O`, the inhibition is 14.5% (active).
Then `Cc1c[nH]c2cccc(-c3ccc(Cl)cc3)c12`, with 4.29%; and `O=C(CSc1nc2ccccc2s1)NN=Cc1ccc(O)cc1O`, with -3.78%; and `CCOc1ccc(NC(=O)c2cccc3c2C(=O)N(CC2CCCO2)C3)cc1` (stereo unspecified), with 0.61%.
In the case of `COc1ccc(C(=O)C(C)OC(=O)c2cccc(S(=O)(=O)Nc3c(C)n(C)n(-c4ccccc4)c3=O)c2)cc1` (stereo unspecified), the inhibition is 1.63%.
On to `NC(=O)c1ccccc1NC(=O)c1ccccc1F`, for which the inhibition was 30.1% (active).
Consider `Cc1ccc(C(=O)NC(=S)Nc2ccc3[nH]c(=O)[nH]c3c2)cc1C`, for which the inhibition is 16.7% (active).
To `CNC(=O)COc1ccc(S(=O)(=O)Nc2ccccc2)cc1` belongs -0.9%.
`CC(=O)N1CCc2cc(S(=O)(=O)NCCC(=O)N3CCCC3)ccc21`: the inhibition was -3.8%.
In the case of `COC(=O)[C@]12C[C@H](CC(=O)NCCc3ccccc3OC)C(=O)N(Cc3ccco3)C1=C[C@H](C(C)C)O[C@@H]2C1CC1`, the inhibition was -0.43%.
To `O=S(=O)(c1cc(Cl)ccc1Cl)N1CCN(Cc2ccco2)CC1` belongs -3.53%; to `C[C@H]1[C@H](NC(=O)c2cccc(N(C)C)c2)CC[C@@]23CCCN2C(=O)CCC[C@@H]13`, -2.54%.
Consider `O=C1CC[C@@]23CCCN2C(=O)CCC[C@H]3[C@H]1Cc1ccccc1`, for which the inhibition was -0.34%.
Take `COc1ccc(CNC(=O)C(C)NCc2ccccc2Cl)cc1` (stereo unspecified): the inhibition was -0.38%.
With `COc1cc(NC(=O)C2CCCN(S(=O)(=O)c3ccc(C(C)(C)C)cc3)C2)cc(OC)c1` (stereo unspecified), the inhibition is 2.62%.

For orientation: inhibition means the change of the read-out against control, counted positive when it falls.
